For this assay, the system named is VDR:RXRa (NR concentration 270 nM, RXRa partner concentration 90 nM). Kind of assay: PBM binding z-score (relative to random genomic background probes); higher = stronger binding; sequences stand for … in GC…GCGATTGACAGCGTAGAATGAAGG
The procedure:
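Protein-binding microarray (Agilent 4x180K custom design, double-stranded 60-nt probes: 5' GC cap, 34-nt variable region, 24-nt constant primer region; full probe sequence given). Purified or IVT nuclear receptor:RXRα heterodimers (3:1 NR:RXRα, mostly 270:90 nM) or homodimers were incubated for 1 h in PBS with 2% milk and no ligand, then detected with Alexa488 antibodies. Fluorescence from o1-orientation probes (~5 replicates averaged) was converted to z-scores against 500 random hg19 background probes. Variable regions are seed direct-repeat (DR0–DR5) sites, all their single-nucleotide variants and half-site ablations.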
TCTGCTAGGTCAGTTTGTCAGCTAACGAGCTGCC: the PBM binding z-score worked out at 0.205. Under CCGACTGAGGCAAGGTTACCATAACGCACAGCCA stands 0.0737.

As for GGAACGAGGGCATTCTAGTTGATAGCATGGCGAT, the PBM binding z-score is 1.81.

The sequence GCTATTAGTTGACAGGGCAACCGAATGATTCTCG showed a PBM binding z-score of -0.414. Consider AGAACGAGGGCATTGAGTTGATAGCACGGGTGGC, for which the PBM binding z-score amounted to 5.24. Under TATACAGGGTCAAAGGCTAGAGTACGAATGTCGA stands 4.8; under GTACTAAGGTGAATAGGTCGTTGATGAGTAGGCG, 1.24; under TCGAGTAGGTTAGTCTGGGCATTCAGCCAACATA, -0.0618.

TCATATAGGTAAAGGTGAAAGGCGAACGATATGA: the PBM binding z-score was 1.14. The sequence AGAACGAGGGCAACGAGTTGATAGCACGGGTGGC yielded a PBM binding z-score of 5.16. Sequence TCGAGTAGGTTAGGGGCATTCAAAATGGCGTCGA returned a PBM binding z-score of 0.856.

As for TCTAGTTGGTCACGGAGGTCAGACACGACGGGTA, the PBM binding z-score was 4.68. For ATCTCTAGGTAAAAGTTCAGTGAGTCCCGAGGAT, the PBM binding z-score amounted to 2.09. Take CCAGACAGGTGAGAAGGTAACTCACCCTCGATTA: the PBM binding z-score stood at 0.0837.

TAGCCTAGGTCATGCGGGGCAGTATAGTGTCGGC: the PBM binding z-score stood at 4.22.

The sequence CGAACGAGGGCATGAGTGGATAGCAAATGCCGAT had a PBM binding z-score of 0.295. Next, ACAGACAGGTTATGAAGGTAACTCAGGCTATCAT: 1.3; GCTTGTAGATTAAGGTTAAGAAAGACTAAGCTAA: 0.125; CCTAGTTGGTCCGGAGGTCACACACCGGATATGA: 3.77. The sequence ATATCTAGGTAACAAGTTCAGTGAAAGAGAGGAC returned a PBM binding z-score of 2.31. Sequence CCTCGGAGGACAACAGTAGGTCAGAGCTGCCAGA gave a PBM binding z-score of 0.152. As to CCTACTGGGCCAAGGTTATTGATCAGTCAAAGCA, the PBM binding z-score is -0.0867. Next, ATCGCTAGGTAACAAGTTCAGTGAAAGAGAGGAC: 1.42. Under TCTAGTTGGTCAAAAGTCACACACTCGAAATGCG stands 1.21. TCATATAGGTAATGCAGGTGAAAGTCGGCATCTA had a PBM binding z-score of 0.862. Next, CGTCCAAGGTCAATGCTGGGTCAGTGAAAGCATT: 4.79; ACTCGGAAGACAAAGGTCAGAGCTACGCCAGTGA: 2.63. Under GCTAGTTGGTCAGTAAAAGCTCACACACCGGTCG stands -0.481; under AAAATGAGGTTATTAAGATCAGGGAATTGCGGTC, 2.47; under TAGCCTAGGTCATGCGGGCCAGTATCGTGTCGGC, 2.81. TAGCCTAGGTCATGCAGGCCAGTATAGTGTCGGC showed a PBM binding z-score of 3.25.

Take ATCGAAAGGTCGTGAGTTGAGTATACAGAAAGGC: the PBM binding z-score turned out to be 3.51.

In turn, GCTAGCAGGCCATCTGGGTCACTCAATGACGGGC returned a PBM binding z-score of 1.04.

GCTGGTAGGTCAGGTTGGTCAGCTAACGGGTACG: the PBM binding z-score was 1.04.

As for CCTACTTGGTCAGGAGGTCACACACCGGATATGA, the PBM binding z-score turned out to be 3.89.

The sequence CCGACTGGGCCACGAAAGGTCATTGATTCAGTGA showed a PBM binding z-score of 4.05. Under CAAACTAGGTCACAGAGGCCAAAGTCCGTGCGTA stands 6.5; under CTCAAAAGGTCGTGCTCAGGTGAGTATACCAAAC, 3.5; under CAAACTAGGTGACAGAGGTCAAAGTCCGTGCGTA, 6.42. On to CTCGAAAGGTCGGTAGAGGTGAGTATACGGATAA, for which the PBM binding z-score is 2.05.

The record behind these values is the supplement of paper PMC6555819.
